Here are results for 26 targets from the supplement of paper PMC10849652.

The full data set covers some 7,900 targets. This sample favours those with a hit. About 0.6% of all pairs of compound and target were hits. Unmarked numbers belong to inactive results.

Test in all cases: log2 fold change, soluble protein after heating vs DMSO (PISA); higher = thermal stabilisation; K562 cells, 10 uM, 30 min; active = over 0.2 and 3.5 SD of the protein, either way, in both replicates (recomputed)
Compound in test [1]: C1=CC=C(C=C1)[C@H](COC2=CC3=C(C=C2)NC(=O)N3)NC(=O)C4=CC=CN(C4=O)CC5=CC(=C(C=C5)F)F
A digest of the protocol: (§1)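 K562 cells (2×10^6 cells/mL) were treated with 10 μM compound for 30 min, and aliquots were heated for 3 min over 48°C-58°C. Pooled aliquots were extracted in PBS with 0.5% NP-40 at 4°C, and the supernatant after 21,000xg for 90 min was measured by TMTpro 16plex LC-MS/MS with channel sums equalised. Reported thermal stability, relative to control samples and from duplicates, is a log2 fold change.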

Compound in test [2]: CC1=C(SC2=C1C(=N[C@H](C3=NN=C(N32)C)CC(=O)N)C4=CC=C(C=C4)Cl)C
The method in brief: as §1

Compound in test [3]: CC1=C2C(=CC=C1)N=C(N(C2=O)C3=CC=CC=C3C)CN4C=NC5=C(N=CN=C54)N
A digest of the protocol:
as §1

Compound in test [4]: Cc1sc2c(c1C)C(c1ccc(Cl)cc1)=N[C@@H](CC(=O)OC(C)(C)C)c1nnc(C)n1-2
The method in brief: as §1

Compound in test [5]: c1ccc([C@@H]2C[C@H]2NC2CCNCC2)cc1
The method in brief:
as §1

UniProt Q86UL3, sequence (Q86UL3 whole entry, looked up): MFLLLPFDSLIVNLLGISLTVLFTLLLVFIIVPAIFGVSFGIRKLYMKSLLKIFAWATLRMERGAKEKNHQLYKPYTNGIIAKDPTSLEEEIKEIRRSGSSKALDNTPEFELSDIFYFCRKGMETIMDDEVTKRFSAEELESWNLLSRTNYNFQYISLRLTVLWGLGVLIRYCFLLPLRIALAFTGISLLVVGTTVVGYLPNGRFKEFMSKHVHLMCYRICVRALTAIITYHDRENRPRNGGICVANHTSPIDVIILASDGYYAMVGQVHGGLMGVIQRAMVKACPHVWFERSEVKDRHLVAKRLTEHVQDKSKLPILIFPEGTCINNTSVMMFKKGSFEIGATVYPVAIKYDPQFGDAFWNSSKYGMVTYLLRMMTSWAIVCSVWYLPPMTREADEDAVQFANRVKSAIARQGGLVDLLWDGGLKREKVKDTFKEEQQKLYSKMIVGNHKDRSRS
UniProt O94925, sequence (O94925 whole entry, looked up): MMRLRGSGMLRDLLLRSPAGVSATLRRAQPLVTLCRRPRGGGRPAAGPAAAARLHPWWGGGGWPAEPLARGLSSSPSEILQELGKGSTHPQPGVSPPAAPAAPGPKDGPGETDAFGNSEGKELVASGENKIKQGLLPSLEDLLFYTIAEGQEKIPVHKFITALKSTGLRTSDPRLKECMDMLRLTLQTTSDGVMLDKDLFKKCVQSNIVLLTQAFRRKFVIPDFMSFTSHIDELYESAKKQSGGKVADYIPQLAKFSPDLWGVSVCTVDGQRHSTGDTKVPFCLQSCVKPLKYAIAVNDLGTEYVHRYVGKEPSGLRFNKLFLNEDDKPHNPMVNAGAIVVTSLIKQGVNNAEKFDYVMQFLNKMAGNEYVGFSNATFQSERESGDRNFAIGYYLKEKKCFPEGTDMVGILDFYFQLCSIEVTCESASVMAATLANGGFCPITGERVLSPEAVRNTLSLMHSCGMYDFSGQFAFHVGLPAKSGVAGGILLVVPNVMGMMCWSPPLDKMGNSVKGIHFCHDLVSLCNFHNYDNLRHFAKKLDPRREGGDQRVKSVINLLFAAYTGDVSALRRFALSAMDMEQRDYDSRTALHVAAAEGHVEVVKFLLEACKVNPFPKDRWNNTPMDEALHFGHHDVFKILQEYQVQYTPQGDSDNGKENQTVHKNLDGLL
UniProt Q92664, sequence (Q92664 whole entry, looked up): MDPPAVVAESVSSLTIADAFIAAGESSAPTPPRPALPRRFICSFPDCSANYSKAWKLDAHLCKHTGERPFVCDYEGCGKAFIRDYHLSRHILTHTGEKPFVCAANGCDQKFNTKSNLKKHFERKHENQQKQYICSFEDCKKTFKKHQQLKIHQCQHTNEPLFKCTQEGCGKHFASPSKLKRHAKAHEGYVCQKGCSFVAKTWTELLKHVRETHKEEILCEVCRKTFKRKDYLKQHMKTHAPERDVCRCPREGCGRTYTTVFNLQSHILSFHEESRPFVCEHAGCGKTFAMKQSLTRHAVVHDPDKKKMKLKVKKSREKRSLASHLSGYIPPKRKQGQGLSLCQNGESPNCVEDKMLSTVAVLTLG
UniProt P52657, sequence (P52657 whole entry, looked up): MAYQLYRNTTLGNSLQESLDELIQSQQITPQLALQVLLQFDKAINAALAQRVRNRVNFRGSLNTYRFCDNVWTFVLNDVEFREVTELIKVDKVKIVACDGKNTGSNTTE
UniProt P05362, sequence (P05362 whole entry, looked up): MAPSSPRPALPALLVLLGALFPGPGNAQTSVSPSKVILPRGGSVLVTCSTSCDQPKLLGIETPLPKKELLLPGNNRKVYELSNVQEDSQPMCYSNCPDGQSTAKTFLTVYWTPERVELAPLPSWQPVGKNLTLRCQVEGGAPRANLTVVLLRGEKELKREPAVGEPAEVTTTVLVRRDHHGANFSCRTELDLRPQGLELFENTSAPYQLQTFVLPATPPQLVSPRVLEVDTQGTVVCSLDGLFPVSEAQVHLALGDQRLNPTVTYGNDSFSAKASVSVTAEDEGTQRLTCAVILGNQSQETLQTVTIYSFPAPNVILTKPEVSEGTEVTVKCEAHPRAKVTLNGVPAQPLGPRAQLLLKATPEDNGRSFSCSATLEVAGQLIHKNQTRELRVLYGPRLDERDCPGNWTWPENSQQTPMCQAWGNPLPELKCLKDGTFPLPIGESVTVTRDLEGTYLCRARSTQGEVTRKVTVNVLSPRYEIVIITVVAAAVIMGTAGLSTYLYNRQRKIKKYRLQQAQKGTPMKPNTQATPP
UniProt P29084, sequence (P29084 whole entry, looked up): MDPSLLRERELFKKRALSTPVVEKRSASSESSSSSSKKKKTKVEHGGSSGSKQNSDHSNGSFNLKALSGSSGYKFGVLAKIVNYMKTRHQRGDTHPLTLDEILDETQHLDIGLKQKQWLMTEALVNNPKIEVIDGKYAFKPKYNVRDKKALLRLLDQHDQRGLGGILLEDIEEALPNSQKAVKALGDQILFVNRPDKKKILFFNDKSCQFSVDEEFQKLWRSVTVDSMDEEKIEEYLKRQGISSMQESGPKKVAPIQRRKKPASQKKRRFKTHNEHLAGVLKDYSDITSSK
UniProt Q8IVV7, sequence (Q8IVV7 whole entry, looked up): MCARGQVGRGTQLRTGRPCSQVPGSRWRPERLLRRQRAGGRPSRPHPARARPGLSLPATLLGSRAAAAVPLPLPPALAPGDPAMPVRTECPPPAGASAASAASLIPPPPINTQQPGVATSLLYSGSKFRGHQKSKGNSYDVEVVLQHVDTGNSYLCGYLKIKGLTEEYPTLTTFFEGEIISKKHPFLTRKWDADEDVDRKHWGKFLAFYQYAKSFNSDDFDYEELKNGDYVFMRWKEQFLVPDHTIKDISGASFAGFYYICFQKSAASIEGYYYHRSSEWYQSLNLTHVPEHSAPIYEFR
UniProt Q03014, sequence (Q03014 whole entry, looked up): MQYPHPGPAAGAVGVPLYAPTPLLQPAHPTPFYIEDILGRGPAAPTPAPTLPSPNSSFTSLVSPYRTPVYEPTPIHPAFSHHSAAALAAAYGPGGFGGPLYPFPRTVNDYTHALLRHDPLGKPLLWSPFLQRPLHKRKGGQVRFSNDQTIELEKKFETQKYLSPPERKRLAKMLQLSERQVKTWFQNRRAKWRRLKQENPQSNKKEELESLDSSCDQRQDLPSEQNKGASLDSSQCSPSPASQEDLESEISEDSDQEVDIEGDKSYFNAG
UniProt O14976, sequence (O14976 whole entry, looked up): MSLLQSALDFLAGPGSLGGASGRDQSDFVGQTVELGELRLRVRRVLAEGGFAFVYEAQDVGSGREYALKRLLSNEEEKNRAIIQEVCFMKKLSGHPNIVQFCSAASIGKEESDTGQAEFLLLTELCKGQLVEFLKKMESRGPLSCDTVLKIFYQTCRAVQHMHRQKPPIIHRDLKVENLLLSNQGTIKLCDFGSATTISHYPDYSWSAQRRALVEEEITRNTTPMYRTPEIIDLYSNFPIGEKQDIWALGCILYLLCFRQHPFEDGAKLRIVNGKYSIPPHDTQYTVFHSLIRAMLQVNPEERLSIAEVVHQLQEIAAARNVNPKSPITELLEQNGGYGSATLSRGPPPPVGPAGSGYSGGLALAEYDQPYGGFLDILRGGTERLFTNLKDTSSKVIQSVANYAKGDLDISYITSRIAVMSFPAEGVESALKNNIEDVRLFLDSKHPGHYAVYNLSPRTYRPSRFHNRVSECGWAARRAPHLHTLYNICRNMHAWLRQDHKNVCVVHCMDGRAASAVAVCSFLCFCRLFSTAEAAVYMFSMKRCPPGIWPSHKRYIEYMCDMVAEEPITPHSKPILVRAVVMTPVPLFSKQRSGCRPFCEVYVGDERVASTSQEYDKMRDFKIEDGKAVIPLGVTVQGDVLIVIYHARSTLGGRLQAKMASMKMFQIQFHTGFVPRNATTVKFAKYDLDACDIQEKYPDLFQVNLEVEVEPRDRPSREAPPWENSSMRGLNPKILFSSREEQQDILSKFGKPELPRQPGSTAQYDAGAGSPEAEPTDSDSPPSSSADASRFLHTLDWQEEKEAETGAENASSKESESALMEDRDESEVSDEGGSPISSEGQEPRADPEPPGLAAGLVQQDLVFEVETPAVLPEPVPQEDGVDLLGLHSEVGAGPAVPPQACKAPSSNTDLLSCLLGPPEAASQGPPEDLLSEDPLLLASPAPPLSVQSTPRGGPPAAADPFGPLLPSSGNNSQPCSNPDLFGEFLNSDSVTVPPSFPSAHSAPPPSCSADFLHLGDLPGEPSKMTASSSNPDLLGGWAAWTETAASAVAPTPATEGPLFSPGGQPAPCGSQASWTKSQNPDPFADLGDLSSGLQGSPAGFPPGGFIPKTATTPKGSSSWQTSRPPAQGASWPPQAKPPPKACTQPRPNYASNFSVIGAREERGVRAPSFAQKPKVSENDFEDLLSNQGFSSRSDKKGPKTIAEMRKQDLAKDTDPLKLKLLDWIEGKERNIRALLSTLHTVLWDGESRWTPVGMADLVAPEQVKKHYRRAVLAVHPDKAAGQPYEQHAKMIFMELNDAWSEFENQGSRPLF
UniProt P08236, sequence (P08236 whole entry, looked up): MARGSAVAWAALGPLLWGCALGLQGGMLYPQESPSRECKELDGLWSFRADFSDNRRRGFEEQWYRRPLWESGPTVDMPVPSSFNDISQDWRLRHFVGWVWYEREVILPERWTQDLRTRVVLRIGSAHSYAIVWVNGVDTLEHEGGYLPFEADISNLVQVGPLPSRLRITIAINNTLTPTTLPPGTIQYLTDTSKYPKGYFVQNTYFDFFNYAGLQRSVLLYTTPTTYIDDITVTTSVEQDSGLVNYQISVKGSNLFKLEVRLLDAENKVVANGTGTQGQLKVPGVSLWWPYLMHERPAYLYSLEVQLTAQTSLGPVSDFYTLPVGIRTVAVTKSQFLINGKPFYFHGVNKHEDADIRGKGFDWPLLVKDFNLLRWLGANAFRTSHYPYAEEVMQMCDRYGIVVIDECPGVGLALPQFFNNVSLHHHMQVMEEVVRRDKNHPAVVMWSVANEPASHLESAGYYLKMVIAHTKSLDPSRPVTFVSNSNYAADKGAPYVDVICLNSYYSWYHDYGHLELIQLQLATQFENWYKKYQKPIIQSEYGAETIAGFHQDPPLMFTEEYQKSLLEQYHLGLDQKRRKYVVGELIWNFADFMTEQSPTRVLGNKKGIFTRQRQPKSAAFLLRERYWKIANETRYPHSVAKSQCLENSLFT

Consider GPAT4 (UniProt Q86UL3), for which the log2 fold change in test [1] is 0.023; in test [2], 0.046; in test [3] it was 0.013; in test [4] it was -0.046; in test [5], -0.015.
For GBF1 (UniProt Q92538) the same measures were -0.078, 0.036, 0.072, -0.005 and 0.003.
Regarding GUSB (UniProt P08236), the log2 fold change is 0.019 in test [1]; -0.057 in test [2]; -0.048 in test [3]; 0.039 in test [4]; 0.053 in test [5].
For GCDH (UniProt Q92947) the same measures were 0.021, 0.012, 0.036, -0.043 and -0.019.
For GABARAPL1 isoform 2 (UniProt Q9H0R8), in that order: 0.02, 0.094, 0.073, -0.022 and -0.036.
For GDPD1 (UniProt Q8N9F7) the same measures were -0.054, 0.003, 0.057, -0.024 and 0.034.
On to FNTA (UniProt P49354), for which the log2 fold change in test [1] was -0.009; in test [2], -0.024; in test [3] it was 0.02; in test [4], 0.04; in test [5], -0.009.
Consider GATA1 (UniProt P15976), for which the log2 fold change in test [1] was 0.061; in test [2], -0.014; in test [3], 0.064; in test [4] it was 0.117; in test [5], 0.029.
For FKBP4 (UniProt Q02790) the same measures were -0.032, 0.042, 0.037, 0.004 and -0.029.
For H2AFX (UniProt P16104), in that order: 0.103, -0.353, -0.374, -0.043 and 0.206.
For FASTKD1 (UniProt Q53R41) the same measures were -0.038, 0.151, 0.013, 0.204 and 0.07.
Regarding GLS isoform 3 (UniProt O94925), the log2 fold change in test [1] is -0.077; in test [2], 0.204; in test [3], 0.024; in test [4] it was -0.168; in test [5], 0.067.
On to HHEX (UniProt Q03014), for which the log2 fold change in test [1] was 0.054; in test [2] it was 0.187; in test [3] it was 0.469; in test [4], 0.026; in test [5], 0.516.
Take ICAM1 (UniProt P05362): the log2 fold change was -0.005 in test [1]; 0.021 in test [2]; 0.049 in test [3]; 0.012 in test [4]; 0.031 in test [5].
For GTF2E2 (UniProt P29084), in that order: -0.009, 0.043, 0.126, -0.058 and 0.012.
Take GTF3A (UniProt Q92664): the log2 fold change is 0.002 in test [1]; -0.001 in test [2]; 0.08 in test [3]; -0.072 in test [4]; -0.071 in test [5].
As for GID4 (UniProt Q8IVV7), the log2 fold change in test [1] was -0.012; in test [2], -0.021; in test [3] it was 0.138; in test [4], 0.048; in test [5], 0.009.
With GAK (UniProt O14976), the log2 fold change is 0.095 in test [2], -0.032 in test [3], 0.078 in test [4] and -0.209 in test [5].
Turning to GSE1 (UniProt Q14687), the log2 fold change in test [1] was -0.151; in test [2], 0.029; in test [3] it was 0.008; in test [5], 1.45 (active).
Consider FCF1 (UniProt Q9Y324), for which the log2 fold change in test [3] was -0.362; in test [4], 0.248.
Turning to GSK3A (UniProt P49840), the log2 fold change in test [1] is 0.006; in test [2] it was 0.099; in test [3], 0.02; in test [4], -0.014; in test [5] it was -0.034.
In the case of GOLGA6B (UniProt A6NDN3), the log2 fold change in test [1] is 0.043; in test [3], 0.19.
On to FDPS (UniProt P14324), for which the log2 fold change in test [1] is -0.328; in test [2], 0.063; in test [3], 0.143; in test [4] it was 0.001; in test [5], -0.121.
For FAT2 (UniProt Q9NYQ8), in that order: -0.092, 0.669 (active), 0.163, -0.091 and -0.218.
With HNRNPK isoform 3 (UniProt P61978), the log2 fold change is 0.014 in test [1], 0.074 in test [3] and 0.061 in test [4].
Turning to GTF2A2 (UniProt P52657), the log2 fold change in test [1] was 0.003; in test [2] it was 0.057; in test [3] it was 0.092; in test [4], -0.064; in test [5] it was -0.017.
